# Experimental data as given in PubChem BioAssay (NCI).
# Compounds without any hit were thinned out: in the full panel of roughly 83,000, 20% have a hit.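 Treatment: one concentration, 48 hours, 96-well format. Scoring: percent growth, with anything below 10 considered active.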 A number with no mark means an inactive call. Activity calls are given as the source filed them.
# Experiments:
# Assay in all cases: NCI-60 one-dose screen, 48 h (100 = growth as untreated, 0 = no growth, -100 = all killed)
# Settings in all cases: 10 µM unless noted
# NCI-H23 lung = system: NCI-H23 lung
# NCI-H226 lung = system: NCI-H226 lung
# NCI-H322M lung = system: NCI-H322M lung
# HOP-62 NSCLC = system: HOP-62 NSCLC
# NCI-H460 lung = system: NCI-H460 lung
# HOP-92 NSCLC = system: HOP-92 NSCLC
# NCI-H522 lung = system: NCI-H522 lung
# A549/ATCC NSCLC = system: A549/ATCC NSCLC
# 786-0 renal = system: 786-0 renal
# COLO 205 colon = system: COLO 205 colon
# DU-145 prostate = system: DU-145 prostate
# K-562 leukemia = system: K-562 leukemia
# MALME-3M melanoma = system: MALME-3M melanoma
# MDA-MB-231 breast = system: MDA-MB-231 breast
# RXF 393 renal = system: RXF 393 renal
# SF-268 CNS = system: SF-268 CNS
# SF-539 CNS = system: SF-539 CNS
# UACC-257 melanoma = system: UACC-257 melanoma
# M14 melanoma = system: M14 melanoma
# SF-295 CNS = system: SF-295 CNS
SMILES,growth (NCI-H23 lung),growth (NCI-H226 lung),growth (NCI-H322M lung),growth (HOP-62 NSCLC),growth (NCI-H460 lung),growth (HOP-92 NSCLC),growth (NCI-H522 lung),growth (A549/ATCC NSCLC),growth (786-0 renal),growth (COLO 205 colon),growth (DU-145 prostate),growth (K-562 leukemia),growth (MALME-3M melanoma),growth (MDA-MB-231 breast),growth (RXF 393 renal),growth (SF-268 CNS),growth (SF-539 CNS),growth (UACC-257 melanoma),growth (M14 melanoma),growth (SF-295 CNS)
O=C(Oc1cccnc1)c1ccsc1Nc1ccnc(C(F)(F)F)c1,35.4%,98.6%,104%,96%,105%,44.6%,44.8%,98.2%,108%,101%,108%,25.7%,84.9%,63.2%,105%,42.6%,99.9%,76%,81.6%,–
CCCCC/C(C=C(C#N)C#N)=C/c1ccccc1,68.9%,116%,102%,106%,37.4%,112%,-10.1% (active),61.6%,87%,86.5%,71.3%,42.2%,95.4%,77.7%,–,81.7%,92.3%,54%,73%,84.4%
COc1ccc(Nc2c3c4c(cccc4[nH]c2=O)C(=O)c2ccccc2-3)cc1,4.11% (active),17%,24.9%,28%,-44.4% (active),15.5%,-20.4% (active),20.6%,12.1%,-64.5% (active),-20.9% (active),-19% (active),41.1%,-20.5% (active),–,21.4%,-31.3% (active),64.1%,11.7%,-52.4% (active)
COc1ccc(NC(=O)c2ccc(/C=C/C(=O)c3ncc[nH]3)cc2)cc1,64.7%,96.5%,85.4%,79.1%,64%,104%,51.4%,81.5%,67.1%,72.4%,34.1%,–,95.1%,91.6%,76.9%,72.4%,64.1%,97.8%,–,88.4%
Cc1cc(Nc2ccc(C)c(Cl)c2)n2nc(C(F)(F)F)nc2n1,63.6%,21.3%,93.3%,-17.2% (active),69%,-9.25% (active),36.2%,42.5%,-46.2% (active),38.3%,42.5%,54.8%,-15.2% (active),2.77% (active),-9.51% (active),39.4%,33.1%,74.4%,51.7%,–
NC(=O)c1cc(Cl)ccc1NC(=O)/C=C/c1ccccc1,60.3%,63.6%,45.1%,84.9%,12.1%,58.7%,4.73% (active),17.8%,56.8%,-43.3% (active),-0.745% (active),11.6%,67%,39.2%,-11.1% (active),46.1%,-6.33% (active),46.2%,28.1%,–
Cc1cc(N2CCN(c3ccnc4cc(Cl)ccc34)CC2)nc(NC2CCCCC2)n1,29.9%,64.4%,58.5%,29.6%,1.4% (active),20.4%,50.2%,34%,37.9%,-48.4% (active),51.5%,5.36% (active),–,-3.08% (active),48.8%,47.4%,43%,-0.92% (active),-45.1% (active),18.9%
OCCNc1nccc(N2CCN(c3ccnc4cc(Cl)ccc34)CC2)n1,80.5%,92.2%,84.2%,56.3%,96.8%,88.7%,65.2%,80.6%,92.8%,65.6%,98.8%,24.2%,–,54.9%,77.1%,82.7%,79.6%,84%,–,58%
CC/C=C\C[C@H]1C/C=C2/C(=O)C=C[C@H]2C/C=C\CCCC(=O)O1,39.4%,40.5%,37.7%,22.5%,27.4%,51.2%,-17.7% (active),29.5%,24.7%,6.26% (active),15%,–,75.1%,40.5%,36.6%,39.9%,14.7%,47.1%,–,23.3%
COc1ccc(-c2cc(C(=O)N=Nc3c(O)[nH]c4ccc(Br)cc34)no2)cc1,87%,86.3%,99%,90.5%,101%,96.7%,83.2%,103%,105%,114%,105%,96.5%,92.4%,92.8%,107%,99.4%,95.9%,112%,98.9%,103%
CS(=O)(=O)c1ccc(-n2nc(-c3ccc(Br)cc3)c3ccccc3c2=O)cc1,95%,100%,109%,97.2%,99.1%,85.7%,97%,97.9%,121%,103%,99.2%,90.9%,–,90.1%,97.1%,95%,96.2%,97.3%,107%,94%
CC(=O)c1cc(C(=O)c2ccc3c(c2)Sc2ccccc2N3)n2ccccc12,24.1%,32.5%,24.5%,21.8%,2.97% (active),46.1%,-28.9% (active),10.8%,22.5%,-55.4% (active),1.94% (active),–,53.1%,17.9%,7.01% (active),29.7%,-38.3% (active),51.4%,–,8.93% (active)
COc1ccc(C2Nc3c(c(C(C)(C)C)nn3-c3ccccc3)C(=O)CS2)cc1 (stereo unspecified),99.6%,98.2%,104%,106%,106%,91.7%,84.5%,89.3%,113%,103%,101%,98.5%,98%,94.2%,103%,98%,109%,101%,112%,–
NCCNc1nc(Nc2ccc(-c3nc4ccccc4[nH]3)cc2)c2cn[nH]c2n1,57.9%,81.4%,98.9%,97.5%,54.9%,60.4%,16.6%,101%,93%,20.8%,90.9%,–,68%,18.8%,43%,68.1%,-9.77% (active),104%,–,62.9%
CC1=C[C@H]2c3c(c(O)c(O)c4oc(-c5ccccc5)cc(=O)c34)[C@H](c3cc(O)c(O)c4oc(-c5ccccc5)cc(=O)c34)[C@H]2C(C)(C)C1,-14.4% (active),-3.14% (active),6.91% (active),-2.06% (active),-31.8% (active),-10% (active),-12.7% (active),2.87% (active),-22.8% (active),4.64% (active),9.89% (active),2.82% (active),-12.8% (active),5.31% (active),-26.6% (active),5.26% (active),-10.5% (active),12.8%,-28.1% (active),-18.2% (active)
O=C(Cc1ccc(/C=C/C(=O)c2ncc[nH]2)cc1)Nc1ccccc1,39.8%,87.7%,67.4%,49.9%,11.7%,83.6%,31.2%,57.2%,32.8%,45.5%,17.8%,–,98.2%,70.7%,42.9%,51.5%,-23.3% (active),97.2%,73.6%,69.7%
